esBAF inh: inhibitors of esBAF chromatin remodeling in mouse ES cells. Bmi1-luciferase knock-in reporter, 24 h; 100% = twice the neutral-well signal. reporter increase, % at 12.5 µM. 350,000 compounds, 2% hits; in the data active = activation above about 40%; inconclusive = no clear call, values can overlap the other calls;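 note: a rise in the Bmi1 reporter signal indicates esBAF inhibition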
Wnt act: activators of Wnt/beta-catenin signaling; 300,000 compounds, 1.2% hits; AID 743398; activation, % at 9.35 µM; Wnt/beta-catenin reporter cell assay, activator, plate reader; in the data active = activation above about 30%, passing the limit was not always enough; inconclusive = no clear call, values can overlap the other calls
hcDAF12 agonist: H. contortus DAF-12 activation, primary screen; HEK293 hcDAF-12 lit1-tk-luc reporter, luminescence; 0% DMSO, 100% Δ7-dafachronic acid; activation, % at 6.8 µM; 370,000 compounds, 1.4% hits;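 active = activation above the mean of all tested compounds plus 3 SD, cut at about 5.5% in these data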
hgDAF-12 ag: agonists of H. glycines DAF-12 nuclear receptor; HEK293 GAL4-hgDAF12 UAS-luciferase reporter, agonist luminescence; normalized to butyrate control; activation, % at 6.8 µM; 370,000 compounds, 1.8% hits;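 active = activation above a cutoff set at the mean of all screened compounds plus 3 SD, cut at about 10% in these data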
ssDAF-12 act: activators of S. stercoralis DAF-12 nuclear receptor | HEK293 ssDAF-12/GRIP1 lit1-tk-luc reporter, luminescence; % of 3 µM dafachronic acid response | activation, % at 6.8 µM | 370,000 compounds, 1% hits;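 active = activation above the mean over all tested compounds plus 3 SD, cut at about 0.9% in these data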
DAX1 inh: DAX1 (NR0B1) inhibition, primary screen. HEK293T StAR-luciferase reporter, SF-1/DAX-1 repression relief. inhibition, % at 6.8 µM. 370,000 compounds, 1.1% hits. AID 652010;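 active = inhibition above the mean over all tested compounds plus 3 SD, cut at about 3.6% in these data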;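 note: higher inhibition means more luminescence from relief of DAX-1 repression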
Numbers stand for hits; i = inactive; ? = inconclusive; nt = no result shown. Rows were chosen to be rich in hits. Some 4.2% of all compounds tested hit in one or more screens of this group.

SMILES	esBAF inh	Wnt act	hcDAF12 agonist	hgDAF-12 ag	ssDAF-12 act	DAX1 inh
Brc1ccc2nc(-c3ccco3)c(CC3CCCCC3)n2c1	i	i	i	i	1.3	i
COc1ccc(C2CC(c3ccccc3)=NN2S(=O)(=O)c2ccccc2)c(OC)c1 (stereo not given)	nt	nt	i	i	i	i
CC(=O)NCCNC(=O)c1ccc(CSc2ccc(Cl)cc2)cc1	53.7	i	i	i	0.9	i
O=C(N/N=C1\CC(c2ccccc2)Oc2ccccc21)c1ccccn1 (stereo not given)	nt	i	i	i	i	3.8
CNC(=O)C[C@@H]1CC[C@H]2[C@@H](COC[C@H](O)CN2C(=O)c2ccccn2)O1	i	nt	nt	nt	nt	nt
Cc1noc(C)c1S(=O)(=O)Nc1ccc2c(c1)C(=O)N([C@@H](C)CO)C[C@H](C)[C@H](CN(C)Cc1ccccc1)OCCCC[C@@H](C)O2	i	nt	nt	nt	nt	nt
CCOc1ccc(NC(=O)c2ccncc2)cc1	nt	nt	i	i	i	i
CCOc1cc(/C=C/c2ccc3cccc([N+](=O)[O-])c3n2)ccc1O	nt	i	i	i	i	i
CCOC(=O)c1c(C)oc2ccc(O)c(CN(C)C)c12	i	i	i	i	i	i
CCOC(=O)C(=O)Nc1ccc(OCc2ccccc2)cc1	i	i	i	i	i	i
C=CCc1ccc(OC(=O)NC2CCCCC2)c(OC)c1	51	i	i	i	i	i
Cc1noc(C)c1NC(=O)N(C)C[C@@H]1Oc2ccc(NC(=O)Nc3cccc4ccccc34)cc2C(=O)N([C@H](C)CO)C[C@H]1C	i	nt	nt	nt	nt	nt
Cc1nc2ccc(NC(=O)c3ccc(Cl)s3)cc2s1	79.0	i	i	i	i	4.1
CN(CC(=O)Nc1ccccc1Br)C(=O)COc1ccc2ccccc2c1	41	i	i	i	i	i
O=C(Nc1ccc(Cl)cn1)c1cccc(OCc2ccccc2)c1	i	i	i	i	i	i
Cc1cccc(OCC(=O)O/N=C(\N)c2ccccn2)c1C	71.8	i	i	i	i	i
O=C(Cc1ccc(Br)cc1)N1CCN(c2ccc(F)cc2)CC1	i	nt	i	i	i	i
COCCn1c(C)cc(/C=N/NC(=O)c2cc3ccccc3cc2O)c1C	46.7	nt	nt	nt	nt	nt
C[C@H](CO)N1C[C@H](C)[C@H](CN(C)C(=O)Nc2ccc3c(c2)OCO3)Oc2c(NC(=O)C3CCOCC3)cccc2C1=O	i	nt	nt	nt	nt	nt
C[C@H]1CN([C@@H](C)CO)C(=O)c2cc(NS(C)(=O)=O)ccc2O[C@@H]1CN(C)S(C)(=O)=O	i	nt	nt	nt	nt	nt
CO[C@H]1CN(C)C(=O)c2cc(NS(=O)(=O)c3ccc(Cl)cc3)ccc2OC[C@H](C)NC[C@@H]1C	i	nt	nt	nt	nt	nt
CCOc1ccc(NC(=O)CCCCn2c(=O)[nH]c3ccsc3c2=O)cc1	i	37	i	i	i	i
CN(C)S(=O)(=O)c1ccc(C(=O)Nc2ccccn2)cc1	i	i	i	11	i	i
COc1ccc(-c2ccc(SC)nn2)cc1	i	i	i	i	i	4.4
CO[C@H]1CN(C)C(=O)c2cc(NC(=O)c3nc4ccccc4s3)ccc2OC[C@@H](C)N(Cc2cccnc2)C[C@H]1C	i	nt	nt	nt	nt	nt
SMILES	esBAF inh	Wnt act	hcDAF12 agonist	hgDAF-12 ag	ssDAF-12 act	DAX1 inh
c1cncc(CNc2cccc(-c3nc4ccccc4[nH]3)c2)c1	nt	50	i	11	i	i
CC(=O)N1[C@H](C(=O)NCC2CC2)[C@@H](CO)[C@@H]2Cn3c(ccc(-c4ccccc4F)c3=O)[C@@H]21	i	nt	nt	nt	nt	nt
Cc1csc(N/N=C/c2c(F)cccc2Cl)n1	44.9	i	6.5	i	i	i
CN(C)c1ccc(/C=C2\CCC/C(=C\c3ccccc3)C2=O)cc1	nt	i	i	i	i	i
O=C(O)C(=O)Cc1c[nH]c2ccccc12	i	i	i	i	1.2	i
Cc1ccc(NC(=O)c2csc(-c3ccccc3)c2C)cc1	i	i	i	i	i	4.3
Cc1cccc2sc(NC(=O)c3ccc(Cl)s3)nc12	?	i	i	i	1.1	i
CCCNC(=O)C[C@H]1CC[C@@H]2[C@H](COc3ccc(NC(=O)c4ccccc4)cc3C(=O)N2C)O1	i	nt	nt	nt	nt	nt
O=C(O)c1ccc(COc2ccc3ccccc3c2)o1	nt	50.8	i	10.5	i	i
CCN(CC)S(=O)(=O)c1ccc(NC(=O)c2ccccn2)cc1	48	i	i	i	i	i
O=C(O)c1ccccc1NC(=O)c1cc2ccccc2oc1=O	i	i	i	i	i	i
O=C(Nc1ccccc1)Nc1ccc2ccccc2c1	nt	44	i	i	i	i
COc1cc(/C=N/NC(=O)c2cccnc2)ccc1OC(=O)c1ccc2c(c1)OCO2	nt	46	i	i	i	i
CC(NC(=O)Nc1ccc(Cl)cc1)C(c1cccs1)N1CCOCC1 (stereo not given)	i	i	i	i	1.5	i
O=C(C[n+]1ccc2ccccc2c1)c1ccc(NC(=O)c2ccccc2)cc1	nt	i	i	i	i	i
CC1(C(=O)Nc2ccc3c(c2)OCO3)CCN1C(=O)C1(c2ccc(Cl)cc2)CC1 (stereo not given)	i	51	i	i	i	i
O=C(c1ccco1)N1CCN(C(=S)Nc2cccc([N+](=O)[O-])c2)CC1	nt	i	i	i	i	i
O=C(NCCCN1CCCC1=O)c1cccc(S(=O)(=O)N2CCCCC2)c1	i	i	i	i	i	4.4
CCn1c(NC(=O)c2ccccc2)nc2ccccc21	nt	31.5	i	i	2.3	i
O=C1c2ccccc2C(=O)N1CSc1nnc(Nc2ccccc2F)s1	nt	i	i	i	i	i
O=C(CSc1ccccn1)Nc1ccc2c(c1)OCCO2	?	i	i	i	i	i
CO[C@H]1CN(C)C(=O)c2cc(NC(C)=O)ccc2OC[C@H](C)N(Cc2ccncc2)C[C@@H]1C	i	nt	nt	nt	nt	nt
C[C@@H]1CN([C@@H](C)CO)C(=O)c2cc(NC(=O)Nc3ccccc3)ccc2O[C@@H]1CN(C)Cc1ccc(Cl)c(Cl)c1	i	nt	nt	nt	nt	nt
CCOC(=O)c1sc(N/N=C/c2ccccc2)nc1C	nt	nt	i	i	1.2	i
C[C@@H]1CN([C@H](C)CO)C(=O)c2cc(NC(=O)Nc3cccc4ccccc34)ccc2O[C@@H](C)CCCCO[C@@H]1CN(C)CC1CCCCC1	i	nt	nt	nt	nt	nt
